In the library only some 4.5% were active in any assay of this set; here they are far more common.
PrP 5UTR inh: suppresses PrP 5' UTR mRNA reporter expression; AID 488862; inhibition, % (test concentration not listed); actives 0.35% (n = 340,000); cell-based PrP 5' UTR mRNA reporter, plate reader; in the data active means inhibition above about 52%
PfHsp40 yeast: compounds rescuing yeast from Plasmodium falciparum HSP40 toxicity | S. cerevisiae expressing PfHsp40, growth rescue, ATP luminescence | growth rescue, % at 12.5 µM | actives 0.68% (n = 340,000) | AID 504582; in the data active means growth rescue above about 28%, passing the limit was not always enough;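 further: yeast W303a lacking pdr1 and pdr3 grown in galactose medium; growth measured after three days at 30 °C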
GDH-TPI counter-1: GDH-TPI coupled enzyme inhibition counter-screen; actives 1.2% (n = 360,000); GDH-TPI coupled enzyme counterscreen, NADH absorbance; inhibition, % at 4.8 µM; AID 588335; in the data active means inhibition above about 30%
FBA Mtb inh: inhibits M. tuberculosis FBA enzyme | P9WQA3 | purified M. tuberculosis FBA, fluorescence read-out | inhibition, % at 1 µM | actives 2.3% (n = 360,000)
Target sequence (P9WQA3 whole entry, looked up): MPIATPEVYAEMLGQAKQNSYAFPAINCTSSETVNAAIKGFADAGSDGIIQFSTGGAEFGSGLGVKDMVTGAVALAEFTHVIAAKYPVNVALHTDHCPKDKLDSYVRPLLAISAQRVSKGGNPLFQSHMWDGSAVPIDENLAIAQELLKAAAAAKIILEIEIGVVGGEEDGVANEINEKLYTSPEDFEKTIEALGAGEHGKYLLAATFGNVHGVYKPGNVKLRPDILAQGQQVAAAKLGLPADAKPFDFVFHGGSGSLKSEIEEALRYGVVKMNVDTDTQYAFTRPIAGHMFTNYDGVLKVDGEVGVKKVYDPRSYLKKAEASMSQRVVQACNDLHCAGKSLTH
PrPC surface inh: reduces human prion protein on the cell surface. inhibition, % at 13.8 µM. AID 720596. actives 0.43% (n = 370,000). cell surface PrPC, TR-FRET read-out. P04156; in the data active means inhibition above about 24%
BJeLR viability: kills HRASV12-expressing BJeLR cells | BJeLR (HRASV12) viability, CellTiter-Glo ATP luminescence, 48 h | inhibition, % (no concentration beside the values) | actives 0.17% (n = 300,000); in the data active means inhibition above about 50%
Mtb FBA confirm: Mtb FBA inhibition, confirmed. actives 78% (n = 5,600). shares compounds with FBA Mtb inh. purified M. tuberculosis FBA, fluorescence read-out. inhibition, % at 1 µM. AID 651616
GDH-TPI counter-2: inhibits GDH-TPI coupling enzymes, flagging Mtb FBA hits; shares compounds with FBA Mtb inh; GDH-TPI coupled enzyme counterscreen, fluorescence; actives 81% (n = 5,600); AID 652141; inhibition, % at 1 µM; in the data active means inhibition above about 10%
Of the large screens only hits and unclear results are named; the others gave an inactive call (follow-up assays come after a bar, where shown). Unless noted, no stated cut-off is given here; in the data, active means inhibition above about 27%; inactive means the rest.

COc1ccc(OC)c(CN2C(=O)CSCC2(C)C(=O)NCc2ccccc2)c1 (stereo not given)	none (no result: PrP 5UTR inh, PfHsp40 yeast, GDH-TPI counter-1, FBA Mtb inh, BJeLR viability)
COc1ccc2[nH]cc(C(C)c3ccccc3O)c2c1 (stereo not given)	none (no result: PrP 5UTR inh, PfHsp40 yeast, GDH-TPI counter-1, FBA Mtb inh, BJeLR viability)
O=C(CNc1ccccc1C(=O)O)c1ccccc1	FBA Mtb inh 28 | Mtb FBA confirm 34 | GDH-TPI counter-2 32
CCn1ccnc1CN(C)C(=O)C1CCC(=O)N(CCc2cccc(F)c2)C1 (stereo not given)	none
Cc1nc2ccc(S(=O)(=O)NCC(=O)NCc3ccc(F)cc3)cc2s1	none (no result: PrP 5UTR inh, PfHsp40 yeast, GDH-TPI counter-1, FBA Mtb inh, BJeLR viability)
Cc1nc(Cn2c3ccc(NC(=S)NC4CCCCC4)cc3c(=O)n2C)cs1	FBA Mtb inh 28 (no result: PrP 5UTR inh, PfHsp40 yeast, BJeLR viability) | Mtb FBA confirm 73 | GDH-TPI counter-2 49
COc1ccc(-c2cnc3cccnn23)cn1	FBA Mtb inh 29.4 (no result: PrP 5UTR inh, PfHsp40 yeast, BJeLR viability) | Mtb FBA confirm inactive | GDH-TPI counter-2 inactive
CCOC(=O)c1c(NC(=O)COC(=O)c2nccnc2N)sc(C(=O)N(C)C)c1C	FBA Mtb inh 47.9 | Mtb FBA confirm active | GDH-TPI counter-2 active
CCC(C)[C@@H](C(=O)OC)N(Cc1cn(Cc2ccccc2)nn1)S(=O)(=O)c1ccccc1Br (stereo not given in full)	none (no result: PrP 5UTR inh, PfHsp40 yeast, GDH-TPI counter-1, FBA Mtb inh, BJeLR viability)
O=C(OCc1cn(Cc2cc(F)ccc2F)nn1)N1CCOCC1	none (no result: PrP 5UTR inh, PfHsp40 yeast, GDH-TPI counter-1, FBA Mtb inh, BJeLR viability)
O=Cc1ccc(N2N=C(c3ccccc3)CC2c2ccccc2)cc1 (stereo not given)	FBA Mtb inh 86.3 | Mtb FBA confirm 135.7 | GDH-TPI counter-2 89.5
N#Cc1nc(-c2ccc(Cl)cc2)oc1NCc1cccc2c1OCO2	FBA Mtb inh 27 | Mtb FBA confirm 110 | GDH-TPI counter-2 89
CCCCCOc1ccc(C2NC(=O)NC2=O)cc1 (stereo not given)	none
Cc1cc(C)n2cc(COc3ccccc3)nc2n1	FBA Mtb inh 70.6 | Mtb FBA confirm 83.0 | GDH-TPI counter-2 60.9
c1ccc(N2CCCCC2)c(Nc2nc3ccccc3n3cnnc23)c1	none
CCC1(C(=O)OC)CCc2c(cc(OC)c3ccccc23)C1=O (stereo not given)	FBA Mtb inh 28 (no result: PrPC surface inh) | Mtb FBA confirm 111 | GDH-TPI counter-2 71
Fc1ccc(C2CC(c3cccs3)=NN2c2ccccc2)cc1 (stereo not given)	FBA Mtb inh 107 | Mtb FBA confirm 33 | GDH-TPI counter-2 22
COc1cc(-c2nc(-c3ccccc3)c(-c3cccs3)[nH]2)cc(OC)c1OC	FBA Mtb inh 46.0 | Mtb FBA confirm inactive | GDH-TPI counter-2 inactive
Cc1csc(SCC(=O)NC(=O)NCCC(C)C)n1	none
COc1ccccc1N1CCN(S(=O)(=O)CCNC(=O)c2ccc(Br)o2)CC1	none
COc1ccc(NC(=O)NCCc2cccc(Cl)c2)cc1OC	none
CC(=O)C1(C(=O)NC2CCCC2)CC(c2ccccn2)=NO1 (stereo not given)	none (no result: PrP 5UTR inh, PfHsp40 yeast, GDH-TPI counter-1, FBA Mtb inh, BJeLR viability)
CCOC(=O)c1sc2nc3c(cc2c1N)COC(C)(C)C3	none (no result: BJeLR viability)
Cc1oc(-c2cccs2)nc1CSCC(=O)N1CCC2(CC1)OCCO2	FBA Mtb inh 27.9 | Mtb FBA confirm 164.2 | GDH-TPI counter-2 144.3
Cc1sc(-c2cccnc2)nc1OC(=O)C1CC1	FBA Mtb inh 28 | Mtb FBA confirm active | GDH-TPI counter-2 active
NC(=O)c1sc2nc(-c3ccco3)ccc2c1N	FBA Mtb inh 52.5 | Mtb FBA confirm active | GDH-TPI counter-2 active
CCOCCCN(Cc1ccco1)C(=O)c1cc2c(=O)[nH]c3ccc(C)cc3c2s1	FBA Mtb inh 32.1 | Mtb FBA confirm inactive | GDH-TPI counter-2 inactive
COc1ccc(NC(=O)c2cc(-c3sc(NC(=O)c4ccccc4)nc3C)n(Cc3ccccc3)n2)cc1	none (no result: PrP 5UTR inh, PfHsp40 yeast, GDH-TPI counter-1, FBA Mtb inh, BJeLR viability)
CC1(C)C=C(c2ccc(C(=O)O)s2)CC(C)(C)N1	none
OCCCNc1ncnc2sc3c(c12)CCN(Cc1ccccc1)C3	FBA Mtb inh 72 | Mtb FBA confirm 76 | GDH-TPI counter-2 62
CCn1c(=O)c2cc(C(=O)NCCN(C)C)sc2c2ccccc21	FBA Mtb inh 62 | Mtb FBA confirm 105 | GDH-TPI counter-2 89
CN(CCc1ccccn1)C(=O)c1ccc(Sc2ccccc2Cl)c([N+](=O)[O-])c1	none (no result: PrP 5UTR inh, PfHsp40 yeast, GDH-TPI counter-1, FBA Mtb inh, BJeLR viability)
CCn1c(=N)c(S(=O)(=O)c2ccccc2)cc2c(=O)n3ccccc3nc21	none
CC(=O)Nc1ccc(C2Nc3ccccc3C(=O)N2C2CCCCC2)cc1 (stereo not given)	FBA Mtb inh 61 | Mtb FBA confirm inactive | GDH-TPI counter-2 inactive
c1ccc(-c2nc(-c3cccs3)[nH]c2-c2ccccc2)cc1	FBA Mtb inh 63.1 | Mtb FBA confirm active | GDH-TPI counter-2 177.8
CCN(C(=O)c1cc(Cl)ccc1OC)c1ccccc1C	none
c1csc(CNc2nc(Oc3ccncc3)c3sccc3n2)c1	FBA Mtb inh 43 (no result: PrP 5UTR inh, PfHsp40 yeast, BJeLR viability) | Mtb FBA confirm 65 | GDH-TPI counter-2 51
C=CCN(C(=O)c1ccc(Cl)cc1)c1ccccc1C(=O)NCC(=O)O	none
CCN(CC)C(=O)CC[C@H]1CC[C@]2(CCCN(Cc3cccnc3)C2)O1	none (no result: PrP 5UTR inh, PfHsp40 yeast, GDH-TPI counter-1, FBA Mtb inh, BJeLR viability)
C=CCc1cccc(C=Nc2cccn3cc(-c4ccccc4)nc23)c1O	FBA Mtb inh 39.2 | Mtb FBA confirm active | GDH-TPI counter-2 175.9
O=C(CSc1nnc(SCc2cccc3ccccc23)s1)c1ccc(F)cc1	none (no result: PrP 5UTR inh, PfHsp40 yeast, GDH-TPI counter-1, FBA Mtb inh, BJeLR viability)
Cc1ccc(-c2nc3cc(NS(=O)(=O)c4ccc(C)cc4)ccc3o2)cc1	FBA Mtb inh 33 | Mtb FBA confirm 45 | GDH-TPI counter-2 28
N#Cc1ccc(/C=C\c2nccc3c2[nH]c2ccccc23)cc1	FBA Mtb inh 54 | Mtb FBA confirm 54 | GDH-TPI counter-2 45
O=C(Cc1n[nH]c(=O)c2ccccc12)OCC(=O)c1ccc(F)cc1	none
Cc1nc(N2CCN(C(=O)COc3ccccc3C)CC2)c2c3c(sc2n1)CCCC3	none (no result: PrP 5UTR inh, PfHsp40 yeast, GDH-TPI counter-1, FBA Mtb inh, BJeLR viability)
O=[N+]([O-])c1cccc(OC[C@@H](O)CN2CCC(C(O)(c3ccccc3)c3ccccc3)CC2)c1	none (no result: PrP 5UTR inh, PfHsp40 yeast, GDH-TPI counter-1, FBA Mtb inh, BJeLR viability)
CN(C)Cc1c(O)ccc2c(=O)c(-c3ccc(Cl)cc3)coc12	FBA Mtb inh 46 | Mtb FBA confirm 43 | GDH-TPI counter-2 30
COc1ccc(-c2nc(C#N)c(NCCc3ccccc3)o2)cc1	FBA Mtb inh 80 | Mtb FBA confirm 37 | GDH-TPI counter-2 26
C=Cc1ccc(C(=O)Nc2nnc(-c3cccnc3)s2)cc1	none (no result: PrP 5UTR inh, PfHsp40 yeast, GDH-TPI counter-1, FBA Mtb inh, BJeLR viability)
C=CCOc1ccc2c3c(c(=O)oc2c1)CCCC3	FBA Mtb inh 74.0 (no result: BJeLR viability) | Mtb FBA confirm active | GDH-TPI counter-2 active
O=C(COC(=O)c1ccccc1F)NCc1ccc2c(c1)OCO2	none (no result: BJeLR viability)
CCc1ccccc1NC(=O)COc1ccc(C(=S)N2CCCC2)cc1	none
